TSG101-PTAP inh – blocks PTAP/TSG101 interaction to inhibit HIV-1 budding; Fluorescence polarization, FITC-PTAP peptide / Tsg101 binding; Potency, µM (titrated, usually from 115 µM), actives largely listed as inhibitors; 340,000 tested, under 10 active; AID 493005; active = well fitted inhibition curve with a large enough effect in the main read-out, with a control signal flat, not every such curve was filed as active; inconclusive = small, poorly fitted or top-dose-only effect, or effect the other way, or a change in a side signal; inactive = no such curve, though single readings can be large or run the other way
Target sequence (Q99816 whole entry, looked up): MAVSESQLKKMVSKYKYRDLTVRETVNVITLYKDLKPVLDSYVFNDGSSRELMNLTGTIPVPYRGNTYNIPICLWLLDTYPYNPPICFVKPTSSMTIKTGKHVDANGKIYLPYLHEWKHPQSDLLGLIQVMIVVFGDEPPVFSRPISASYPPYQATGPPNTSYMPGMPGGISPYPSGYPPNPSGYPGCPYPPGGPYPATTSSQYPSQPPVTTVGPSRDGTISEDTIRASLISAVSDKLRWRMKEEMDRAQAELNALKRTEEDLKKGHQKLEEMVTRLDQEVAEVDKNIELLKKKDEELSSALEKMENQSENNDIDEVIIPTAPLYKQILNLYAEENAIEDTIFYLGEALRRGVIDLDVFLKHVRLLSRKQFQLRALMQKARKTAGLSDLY
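Fluorescence polarization binding of Tsg101 binding domain (10 uM final) to FITC-labeled PTAP peptide (50 nM final) in HEPES pH 7.5 buffer with NaCl, Tween 20, EDTA, TCEP. Compounds added before peptide; binding 20 min at RT.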
ERG-DNA inh – ERG Ets/DNA interaction inhibition; P11308; Potency, µM (top dose mostly 76.9 µM), most hits filed as inhibitors; AID 624246; actives 0.028% (n = 370,000); fluorescence polarization, His-ERG Ets domain / labelled DNA; active = well fitted inhibition curve with a large enough effect in the polarisation, with a control signal flat; inconclusive = small, poorly fitted or top-dose-only effect, or effect the other way, or a change in a side signal; inactive = no such curve, though single readings can be large or run the other way; the % refers to the polarisation;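 note: polarization taken with two DNA probes labelled with fluorescein and Texas red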
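His-tagged ERG Ets domain (1 uM in the protein solution; 300mM KCl, 50mM Tris-HCl, 1mM EDTA, 1mM DTT, pH 7.5) received compound, then a probe mix of 5 nM fluorescein-DNA and 100nM Texas-615-DNA. Fluorescence polarization was read for both dyes.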
mIDH1 inhibitor – human IDH1 R132H inhibition. O75874. IDH1-R132H enzyme, NADPH consumption, diaphorase/resazurin fluorescence. Potency, µM (highest dose often 76.6 µM), actives largely listed as inhibitors. actives 0.093% (n = 390,000). AID 602179; note: nearly all actives have a fitted effect of over 65% in size
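IDH1-R132H (0.5 ug/mL dispensed) in pH 7.5 Tris buffer was preincubated 30 min with compound, then given a substrate mix of 0.016 mM NADPH and 2 mM alpha-KG for 80 min at room temperature; remaining NADPH was read by diaphorase/resazurin fluorescence.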
Apoferritin bind – candidate novel general anesthetic via apoferritin binding; apoferritin/1-aminoanthracene competitive binding, fluorescence; Potency, µM (top dose mostly 77.5 µM), hits mostly inhibitors; actives 0.074% (n = 350,000); AID 485281; P02791; note: nearly all actives have a fitted effect of over 20% in size
Target sequence (P02791 2-175 limits assumed): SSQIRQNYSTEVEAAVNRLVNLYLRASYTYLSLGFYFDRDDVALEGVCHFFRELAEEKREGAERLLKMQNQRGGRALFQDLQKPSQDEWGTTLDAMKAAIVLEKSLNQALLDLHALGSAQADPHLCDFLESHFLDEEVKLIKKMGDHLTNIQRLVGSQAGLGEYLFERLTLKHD
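Apoferritin-based anesthetic binding model; compound displacement of fluorescent 1-AMA measured as endpoint fluorescence after 10 minutes at room temperature, scaled to free-ligand and complex controls.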
Resorufin autofl – interferes with resorufin fluorescence in IDH1 counter-screen; inhibition of signal, % at 51.2 µM; 750 tested, under 10 active; Resorufin detection reagent fluorescence interference, cell-free; shares compounds with mIDH1 inhibitor
IDH1 WT – wild-type IDH1 (human) inhibition counterscreen. Potency, µM (titrated, usually from 115 µM), most hits filed as inhibitors. actives 9% (n = 750). shares compounds with mIDH1 inhibitor. WT IDH1 enzyme, NADPH diaphorase/resazurin fluorescence; note: nearly all actives have a fitted effect of over 55% in size
IDH1 R132H conf – confirmation of human mutant IDH1 inhibitors; shares compounds with mIDH1 inhibitor; IDH1 R132H enzyme, NADPH diaphorase/resazurin fluorescence; Potency, µM (top dose mostly 76.6 µM), hits mostly inhibitors; actives 83% (n = 750); note: nearly all actives have a fitted effect of over 50% in size
Each line names hits and unclear results; the compound was inactive in the other large screens (follow-up assays come after a bar, where shown). An excerpt weighted towards active compounds, which were near 0.18% of everything screened. Unless noted, calls come from the whole dose curve; as a rule, active = well fitted curve in the direction sought with a large enough effect; inconclusive = small, poorly fitted or top-dose-only effect, or another doubt; inactive = no such curve, though single readings can be large; an effect the other way counts as inactive or inconclusive.

O=C(NCCc1ccc(Cl)cc1)C1CCN(S(=O)(=O)c2cccc3nonc23)CC1	none
C=CCC(C(=O)Oc1c(C(C)(C)C)cc(C)cc1C(C)(C)C)c1ccccc1 (centres undefined)	none (no result: Apoferritin bind)
CCCCNC(=O)N1CCN(Cc2cccc(F)c2)CC1	none
CSc1sc(C(=O)O)c2c1C(=O)CCC2	none
COc1cc(Cl)cc(C(c2c(C(=O)O)[nH]c3ccccc23)c2c(C(=O)O)[nH]c3ccccc23)c1O	none
COc1ccc(-c2n[nH]c3c2C(c2ccc(Cl)cc2Cl)NC3=O)cc1 (centres undefined)	mIDH1 inhibitor inconclusive (no result: TSG101-PTAP inh) | Resorufin autofl inactive | IDH1 WT inactive | IDH1 R132H conf 40µM
O=C1C(F)=CC(COC(c2ccccc2)(c2ccccc2)c2ccccc2)OC1n1cc(F)c(=O)[nH]c1=O (centres undefined)	mIDH1 inhibitor 26µM (no result: Apoferritin bind) | Resorufin autofl inactive | IDH1 WT 50µM | IDH1 R132H conf 11µM
Cc1ccc(C)c2c1c1ccccc1n2C	none
CCN(CC)C(=O)c1sc2c(c1C)c(=O)n(CCc1ccccc1)c(=O)n2Cc1cccc(Cl)c1	mIDH1 inhibitor 31.6µM (no result: TSG101-PTAP inh) | Resorufin autofl inactive | IDH1 WT inactive | IDH1 R132H conf 11.2µM
Cc1cc(N(CCO)CCO)ccc1C(c1ccc(N(CCO)CCO)cc1C)c1ccccc1Cl	mIDH1 inhibitor 26.1µM | Resorufin autofl inactive | IDH1 WT inconclusive | IDH1 R132H conf 7.08µM
COc1ccc(-n2c(-c3ccc(Cl)cc3Cl)n[nH]c2=S)c(OC)c1	mIDH1 inhibitor 46µM | Resorufin autofl inactive | IDH1 WT inactive | IDH1 R132H conf inactive
Cc1cc(C)cc(OCCSc2nc(-c3ccc(C(C)(C)C)cc3)nc3cc(=O)[nH]n23)c1	mIDH1 inhibitor inconclusive, Apoferritin bind inconclusive (no result: TSG101-PTAP inh) | Resorufin autofl inactive | IDH1 WT inconclusive | IDH1 R132H conf 25.1µM
CC(C)(C)OC(=O)N1CCC(c2cc(=O)n3[nH]cc(C(=O)Nc4ccc(F)c(Cl)c4)c3n2)CC1	mIDH1 inhibitor inconclusive | Resorufin autofl inactive | IDH1 WT inconclusive | IDH1 R132H conf 10µM
CCOC(=O)c1oc2cc(OC(C)=O)ccc2c(=O)c1-c1ccc(OC)c(OC)c1	mIDH1 inhibitor 29µM | Resorufin autofl inactive | IDH1 WT inactive | IDH1 R132H conf 25µM
CCOc1ccc(NC(=O)CN2C(=O)C(c3ccccc3)=NC23CCC(C)CC3)cc1 (centres undefined)	mIDH1 inhibitor 22µM (no result: TSG101-PTAP inh) | Resorufin autofl inactive | IDH1 WT inactive | IDH1 R132H conf 16µM
O=C(NC1CCCCC1)C(c1ccco1)N(Cc1cccs1)C(=O)Cn1nnc2ccccc21 (centres undefined)	mIDH1 inhibitor inconclusive (no result: TSG101-PTAP inh) | Resorufin autofl inactive | IDH1 WT inactive | IDH1 R132H conf 11.2µM
CCc1cc(C(=O)c2ccc(OC)cc2)c(NC(=O)CN2CCCCC2)s1	none
CCCN1C(=O)c2[nH]nc(-c3ccccc3O)c2C1c1ccc(OCc2ccccc2)c(OC)c1 (centres undefined)	none (no result: TSG101-PTAP inh)
O=C(NCc1ccco1)C(c1ccco1)N(Cc1cccs1)C(=O)Cn1nnc2ccccc21 (centres undefined)	none
CCN(CC)C(=O)c1sc2c(c1C)c(=O)n(CCc1ccccc1)c(=O)n2Cc1ccc(F)cc1Cl	none (no result: TSG101-PTAP inh)
O=c1cc(N2CCCCC2)c(-c2ccccc2)nn1Cc1c(Cl)cccc1Cl	mIDH1 inhibitor 20.7µM, Apoferritin bind inconclusive | Resorufin autofl inactive | IDH1 WT inactive | IDH1 R132H conf 14.1µM
CCCCOc1ccc(C2c3c(-c4ccccc4O)n[nH]c3C(=O)N2Cc2ccncc2)cc1OC (centres undefined)	mIDH1 inhibitor inconclusive (no result: TSG101-PTAP inh)
Cc1ccc(-c2nnc(Nc3ccc(F)cc3)c3ccccc23)cc1S(=O)(=O)NC(C)C	mIDH1 inhibitor inconclusive (no result: TSG101-PTAP inh) | Resorufin autofl inactive | IDH1 WT inactive | IDH1 R132H conf inconclusive
CC(C)c1ccc(NC(=O)C2Cc3ccccc3N2C(=O)c2ccccc2)cc1 (centres undefined)	none (no result: TSG101-PTAP inh)
O=C(Oc1ccc2c(c1)O/C(=C\c1ccncc1)C2=O)c1ccccc1	mIDH1 inhibitor 52µM | Resorufin autofl inactive | IDH1 WT inactive | IDH1 R132H conf 35µM
COc1cc(C2c3c(-c4cc(Cl)c(C)cc4O)n[nH]c3C(=O)N2Cc2cccnc2)ccc1O (centres undefined)	mIDH1 inhibitor inconclusive, Apoferritin bind inconclusive | Resorufin autofl inactive | IDH1 WT inactive | IDH1 R132H conf 45µM
COc1ccc2c(Cl)c(C(=O)N/N=C/c3ccncc3)sc2c1	none
Cc1ccc2c(c1)c1ccc3c(c1n2C)C(=O)C=CC3=O	mIDH1 inhibitor 41µM | Resorufin autofl inactive | IDH1 WT inactive | IDH1 R132H conf 22µM
O=C(O)c1[nH]c2ccccc2c1C(c1cc(Br)ccc1O)c1c(C(=O)O)[nH]c2ccccc12	mIDH1 inhibitor 41µM | Resorufin autofl inactive | IDH1 WT 71µM | IDH1 R132H conf 25µM
Cn1ncc([N+](=O)[O-])c1C(=O)NC1CCCCCC1	none
COc1ccc(-c2cc(C(=O)O)c3c(C)nn(-c4ccccn4)c3n2)cc1	none
CN(CC(=O)Nc1cccc2c1CCCC2)S(=O)(=O)c1ccc(Br)cc1	none
Cn1c2ccccc2c2ccc3c(c21)C(=O)C=CC3=O	mIDH1 inhibitor 23µM (no result: Apoferritin bind) | Resorufin autofl inactive | IDH1 WT inactive | IDH1 R132H conf 10µM
COc1ccc2c(c1)c1ccc3c(c1n2C)C(=O)C=CC3=O	mIDH1 inhibitor 35µM | Resorufin autofl inactive | IDH1 WT inactive | IDH1 R132H conf 22µM
CCc1cc(C(=O)c2ccc(OC)cc2)c(NC(=O)CN2CCCC2)s1	mIDH1 inhibitor 46.5µM | Resorufin autofl inactive | IDH1 WT inactive | IDH1 R132H conf 15.8µM
O=Cc1ccc(-c2nc3ccccc3s2)o1	none
Cc1cccc(N(C(=O)CCC(=O)Nc2cc(C)on2)C(C(=O)NC2CCCC2)c2cccnc2)c1 (centres undefined)	none
Cc1nn(-c2ccccc2)c(Cl)c1CN(C(=O)CCl)c1ccc(Cl)cc1	mIDH1 inhibitor 52µM (no result: ERG-DNA inh) | Resorufin autofl inactive | IDH1 WT inactive | IDH1 R132H conf 28µM
O=C1c2[nH]nc(-c3ccccc3O)c2C(c2cccc(OCc3ccccc3)c2)N1CCCO (centres undefined)	mIDH1 inhibitor 44.7µM (no result: TSG101-PTAP inh) | Resorufin autofl inactive | IDH1 WT inconclusive | IDH1 R132H conf 39.8µM
COc1ccc(NC(=O)c2cnn(-c3ccc(F)cc3F)c2C2CCN(C(=O)OC(C)(C)C)CC2)cc1Cl	none (no result: TSG101-PTAP inh)
CN(C)c1ccc(S(=O)(=O)N2CCCCC2)cc1NC(=O)COc1ccccc1F	none
